# In ChEMBL document CHEMBL3988442, “University of Dundee, Small-Polar-MMV Screening Library” (2021):
# The whole screen tested about 48,000 compounds, of which about 13,000 (27%) showed an effect of 50% or more. The list shows a part of the results.
# Test system: Wolbachia pipientis
# Test: Anti-Wolbachia Cell-Based Screen
# Assay type: functional
# Parameters: scale not given: in the data most compounds retested in dose-response had high values
# Details: 5 µM
row,Compound,Percent Effect
1,Cc1ccc2c(n1)N(CCN(C)C)CCN(C(=O)N1CCOCC1)C2,-2.22%
2,COc1ccc(/C=C/CN2CCC3(CC2)CN(C)C(=O)O3)cc1,-13.05%
3,Cc1cc(C(=O)NCC2(N(C)C)CCCC2)c(C)n1-c1cccnc1,3.224%
4,Cc1occc1C(=O)NCC(=O)N(C)CCCOc1ccccc1,11.74%
5,CC(C)CN1CC[C@H](c2nnc(COc3ccc(F)cc3)o2)C1,3.256%
6,Cc1cc(-c2ccc(=O)n(CCNC(=O)C3CCC3)n2)c(C)o1,82.02%
7,CC(CC(=O)Nc1ncn(CC(=O)NCc2ccccc2)n1)C1CC1 (stereo not drawn),-9.655%
8,CCn1c(C)nnc1CN(C)C1CCN(Cc2c(C)noc2C)C1 (stereo not drawn),-8.892%
9,O=C(NC1CCN(c2cc(-n3ccnc3)ncn2)CC1)c1ccncc1,4.759%
10,CC(=O)NC(=O)C1(CCCc2ccncc2)CCN1 (stereo not drawn),96.13%
11,CCn1cc(NC(=O)NCC(C)(C)N2CCc3ccccc3C2)cn1,107.6%
12,NC1CCN(C2CCN(c3ccc(-c4ccco4)cc3)CC2)CC1,-26.06%
13,Cc1nn(C)c(C)c1CN(C(=O)c1cnc(O)cn1)C(C)C,-5.966%
14,COc1cc(C)nc(N2CCN(C(C)c3nc(C4CC4)no3)CC2)n1 (stereo not drawn),4.237%
15,O=C(N1CCCO1)[C@]12COC[C@H]1CN(Cc1nccs1)C2.O=C(O)C(F)(F)F,-2.706%
16,O=C(c1cc(Cl)ccc1OC1CCN(C2CCCC2)CC1)N1CC(O)C1,4.812%
17,CCCc1cc(C(=O)N[C@@H](CO)[C@@H](O)c2ccccc2)n(C)n1,130.2%
18,COc1cccc(OCCNS(=O)(=O)Cc2ccccc2)c1,102.8%
19,CC(CCS(C)(=O)=O)NC(=O)NCc1ccc2c(c1)CCC2 (stereo not drawn),5.194%
20,Cc1c(CN2C[C@H](O)[C@@H](N3CCOCC3)C2)[nH]c2ccc(F)cc12,90.42%
21,Cc1nc(Nc2ccccn2)cc(C2CCCN2Cc2ncc[nH]2)n1 (stereo not drawn),129.4%
22,CC(C)C(C)(C#N)NC(=O)Cn1cc(I)cn1 (stereo not drawn),3.38%
23,CC(C)N1CCC(CC(=O)N2CCCCC2CCn2cccn2)CC1 (stereo not drawn),17.49%
24,CC(C)(C)OC(=O)N1CCCN(c2nnc(C3CC3)s2)CC1,1.365%
25,Cc1ccccc1C(=O)N1CCC2(CCC(C(=O)NCC3CC3)O2)CC1 (stereo not drawn),104%

row,Compound,Percent Effect
1,Cn1cc(C(=O)Nc2cccc(F)c2)ccc1=O,0.158%
2,CC(C)C(=O)NCC(=O)N(C)C1CCCN(CCc2ccccc2)C1 (stereo not drawn),-4.152%
3,Cc1ccc(N2CCCC(NC(=O)Nc3cnn(C)c3)C2=O)cc1 (stereo not drawn),10.21%
4,CCOc1cc(/C=C/c2ncc(C(=O)NC)s2)ccc1OC,34.03%
5,Cc1c(NC(=O)NC2CCCC2)cccc1C(=O)N1CCSCC1,1.099%
6,CC[C@@]1(O)CCN(C(=O)c2ccc(OC(F)F)cc2)C[C@H]1O,-4.955%
7,NC(=O)c1cncc(N2CCN(Cc3cccc4nsnc34)CC2)n1,-24.77%
8,Cc1ncsc1CCN(C)C(=O)C(c1cccnc1)N1CCOCC1 (stereo not drawn),2.321%
9,O=C(c1ccncc1)N1CCC2(COc3ncccc3S(=O)(=O)N2)C1 (stereo not drawn),101.3%
10,O=C(NCc1cccs1)C1CCN(c2cc(-n3ccnc3)ncn2)CC1,-1.807%
11,O=C(Nc1nc2c(s1)CN(S(=O)(=O)C1CC1)CC2)c1c(F)cccc1F,-9.469%
12,Cc1nc(C)n(CC2CCCN2CCc2cccs2)n1 (stereo not drawn),-19.79%
13,CN(Cc1cccc(C(F)(F)F)c1)Cc1nc(-c2cnccn2)no1,-14.23%
14,O=C(N[C@@H]1CN(CC2CC2)[C@@H]2CCCO[C@@H]21)c1cscn1.O=C(O)C(F)(F)F,102.8%
15,CN(Cc1ccc(F)cc1)S(=O)(=O)N1CCOCC1,-4.525%
16,Cc1cc(C)n(CC(C)NCc2nncn2C2CCCCC2)n1 (stereo not drawn),-18.85%
17,COCCOCC(=O)Nc1ccc(C)cc1Br,93.08%
18,Cc1cccc(CN2CCOC(C)(C(=O)N3CCOCC3)C2)n1 (stereo not drawn),111.3%
19,CC(=O)NCCNC(=O)NCCc1c(C)cc(C)cc1C,-0.992%
20,CCc1cnc(CNC(=O)NC2CC(C)(C)OC2(C)C)s1 (stereo not drawn),0.9333%
21,CCc1noc(C(C)N2CCN(CCc3ccncc3)CC2)n1 (stereo not drawn),0.707%
22,O=C(C1CCOCC1)N1C[C@H]2CCC[C@@]2(COCc2ccccn2)C1,98.54%
23,Cc1cnc(CCNC(=O)NCCOc2ncccc2Cl)s1,-4.9%
24,Cc1nsc(N2CCN(Cc3cccc(F)c3)CC2)n1,-33.99%
25,Cc1ccccc1CN1CCCN(C2CCOC2=O)CC1 (stereo not drawn),1.458%

row,Compound,Percent Effect
1,CCn1cnnc1CNC(=O)N(C)Cc1ccc(F)c(F)c1,-10.5%
2,Cc1cc(N2CCC3(CCC(=O)N(CCO)C3)CC2)nc(N(C)C)n1,21.48%
3,O=C1CC(Nc2ccc3nccnc3n2)CN1c1ccccc1 (stereo not drawn),-12.7%
4,Cc1ccc(N(C)Cc2nnnn2C2CC2)c(C)c1,-2.761%
5,COCC1CN(C(=O)CNC(C)=O)Cc2ncnn2C1 (stereo not drawn),6.87%
6,CN(Cc1nc2ccccc2c(=O)[nH]1)C1CC(=O)N(C2CC2)C1=O (stereo not drawn),-0.4558%
7,CSCCCNC(=O)c1coc(Cn2cnc3ccccc32)n1,7.588%
8,CC(C)Oc1cccc(CNC(Cc2ccsc2)c2nccs2)c1.Cl (stereo not drawn),94.44%
9,CC1c2ncc(CNC(=O)C3CC3)n2CCN1Cc1nccs1.O=C(O)C(F)(F)F (stereo not drawn),120.4%
10,CC1CN(CC(=O)Nc2nncs2)CCN1Cc1nccn1C (stereo not drawn),-11.48%
11,CCCC1(CO)CCCN(C(=O)CCCn2nc(C)cc2C)C1 (stereo not drawn),0.5939%
12,COCc1cnc2n1CCN(C(=O)C1=CCCCC1)C2C (stereo not drawn),2.775%
13,Cc1csc(Nc2nccnc2C2CCCN2S(C)(=O)=O)n1 (stereo not drawn),47.35%
14,CCc1n[nH]c(C2CN(C(=O)c3cc4c(s3)CCCC4)CCO2)n1 (stereo not drawn),-2.74%
15,O=S(=O)(NCc1cccnc1OC1CCCC1)N1CCOCC1,-7.047%
16,Cc1ncc2c(n1)CCN(Cc1ncc(C(C)(C)C)o1)C2,1.311%
17,CC(C)(C)c1nnc2n1C(C(=O)N1CCCC1)CC2 (stereo not drawn),107.6%
18,CN1CCC(N(C)CCC(=O)N2CCC(OCc3ccccc3)CC2)C1 (stereo not drawn),-15.08%
19,O=C(Nc1cccnc1)c1noc2c1CN(S(=O)(=O)C1CC1)CC2,3.652%
20,O=C(CN1CCCCC1Cn1cncn1)NCCc1ccc(F)cc1 (stereo not drawn),-1.768%
21,O=C(CCOc1ccccc1F)N1CCC(O)CC1,96.9%
22,Cc1cc(NCCNc2ncccc2C)n2nc(C)cc2n1,109.3%
23,Cc1cc(NC(=O)N(C)C2CCN(c3ccccc3F)C2=O)n(C)n1 (stereo not drawn),-7.553%
